# Experimental data: the supplement of paper PMC11001985
# Unmarked numbers belong to inactive results.
# Compound: C#CCNC(=O)CCSSCCC(=O)NCCc1ccc(C=O)c(C=O)c1
# Assay: lysine labeling ratio R10:1 (500 µM / 50 µM probe), SILAC-ABPP in living cells; higher = lower intrinsic lysine reactivity toward the probe, active = 2 or less
# Settings: HeLa; probe concentrations 500 vs 50 µM
# Outline: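 Measurements came from LC-MS/MS on a TIMS-TOF Pro of mixed SILAC light and heavy HeLa lysates after click to biotin-azide, trypsin digestion, neutravidin capture, DTT release and alkylation. Before lysis, the living cells sat in PBS at room temperature with 50 µM or 500 µM of an alkyne-tagged, disulfide-linked lysine probe, and labels were swapped forward and reverse. R per lysine is the median across both swap directions of the filtered median high-probe/low-probe MS1 peptide ratio. The cap is 20.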
# UniProt Q15149, sequence (Q15149 whole entry): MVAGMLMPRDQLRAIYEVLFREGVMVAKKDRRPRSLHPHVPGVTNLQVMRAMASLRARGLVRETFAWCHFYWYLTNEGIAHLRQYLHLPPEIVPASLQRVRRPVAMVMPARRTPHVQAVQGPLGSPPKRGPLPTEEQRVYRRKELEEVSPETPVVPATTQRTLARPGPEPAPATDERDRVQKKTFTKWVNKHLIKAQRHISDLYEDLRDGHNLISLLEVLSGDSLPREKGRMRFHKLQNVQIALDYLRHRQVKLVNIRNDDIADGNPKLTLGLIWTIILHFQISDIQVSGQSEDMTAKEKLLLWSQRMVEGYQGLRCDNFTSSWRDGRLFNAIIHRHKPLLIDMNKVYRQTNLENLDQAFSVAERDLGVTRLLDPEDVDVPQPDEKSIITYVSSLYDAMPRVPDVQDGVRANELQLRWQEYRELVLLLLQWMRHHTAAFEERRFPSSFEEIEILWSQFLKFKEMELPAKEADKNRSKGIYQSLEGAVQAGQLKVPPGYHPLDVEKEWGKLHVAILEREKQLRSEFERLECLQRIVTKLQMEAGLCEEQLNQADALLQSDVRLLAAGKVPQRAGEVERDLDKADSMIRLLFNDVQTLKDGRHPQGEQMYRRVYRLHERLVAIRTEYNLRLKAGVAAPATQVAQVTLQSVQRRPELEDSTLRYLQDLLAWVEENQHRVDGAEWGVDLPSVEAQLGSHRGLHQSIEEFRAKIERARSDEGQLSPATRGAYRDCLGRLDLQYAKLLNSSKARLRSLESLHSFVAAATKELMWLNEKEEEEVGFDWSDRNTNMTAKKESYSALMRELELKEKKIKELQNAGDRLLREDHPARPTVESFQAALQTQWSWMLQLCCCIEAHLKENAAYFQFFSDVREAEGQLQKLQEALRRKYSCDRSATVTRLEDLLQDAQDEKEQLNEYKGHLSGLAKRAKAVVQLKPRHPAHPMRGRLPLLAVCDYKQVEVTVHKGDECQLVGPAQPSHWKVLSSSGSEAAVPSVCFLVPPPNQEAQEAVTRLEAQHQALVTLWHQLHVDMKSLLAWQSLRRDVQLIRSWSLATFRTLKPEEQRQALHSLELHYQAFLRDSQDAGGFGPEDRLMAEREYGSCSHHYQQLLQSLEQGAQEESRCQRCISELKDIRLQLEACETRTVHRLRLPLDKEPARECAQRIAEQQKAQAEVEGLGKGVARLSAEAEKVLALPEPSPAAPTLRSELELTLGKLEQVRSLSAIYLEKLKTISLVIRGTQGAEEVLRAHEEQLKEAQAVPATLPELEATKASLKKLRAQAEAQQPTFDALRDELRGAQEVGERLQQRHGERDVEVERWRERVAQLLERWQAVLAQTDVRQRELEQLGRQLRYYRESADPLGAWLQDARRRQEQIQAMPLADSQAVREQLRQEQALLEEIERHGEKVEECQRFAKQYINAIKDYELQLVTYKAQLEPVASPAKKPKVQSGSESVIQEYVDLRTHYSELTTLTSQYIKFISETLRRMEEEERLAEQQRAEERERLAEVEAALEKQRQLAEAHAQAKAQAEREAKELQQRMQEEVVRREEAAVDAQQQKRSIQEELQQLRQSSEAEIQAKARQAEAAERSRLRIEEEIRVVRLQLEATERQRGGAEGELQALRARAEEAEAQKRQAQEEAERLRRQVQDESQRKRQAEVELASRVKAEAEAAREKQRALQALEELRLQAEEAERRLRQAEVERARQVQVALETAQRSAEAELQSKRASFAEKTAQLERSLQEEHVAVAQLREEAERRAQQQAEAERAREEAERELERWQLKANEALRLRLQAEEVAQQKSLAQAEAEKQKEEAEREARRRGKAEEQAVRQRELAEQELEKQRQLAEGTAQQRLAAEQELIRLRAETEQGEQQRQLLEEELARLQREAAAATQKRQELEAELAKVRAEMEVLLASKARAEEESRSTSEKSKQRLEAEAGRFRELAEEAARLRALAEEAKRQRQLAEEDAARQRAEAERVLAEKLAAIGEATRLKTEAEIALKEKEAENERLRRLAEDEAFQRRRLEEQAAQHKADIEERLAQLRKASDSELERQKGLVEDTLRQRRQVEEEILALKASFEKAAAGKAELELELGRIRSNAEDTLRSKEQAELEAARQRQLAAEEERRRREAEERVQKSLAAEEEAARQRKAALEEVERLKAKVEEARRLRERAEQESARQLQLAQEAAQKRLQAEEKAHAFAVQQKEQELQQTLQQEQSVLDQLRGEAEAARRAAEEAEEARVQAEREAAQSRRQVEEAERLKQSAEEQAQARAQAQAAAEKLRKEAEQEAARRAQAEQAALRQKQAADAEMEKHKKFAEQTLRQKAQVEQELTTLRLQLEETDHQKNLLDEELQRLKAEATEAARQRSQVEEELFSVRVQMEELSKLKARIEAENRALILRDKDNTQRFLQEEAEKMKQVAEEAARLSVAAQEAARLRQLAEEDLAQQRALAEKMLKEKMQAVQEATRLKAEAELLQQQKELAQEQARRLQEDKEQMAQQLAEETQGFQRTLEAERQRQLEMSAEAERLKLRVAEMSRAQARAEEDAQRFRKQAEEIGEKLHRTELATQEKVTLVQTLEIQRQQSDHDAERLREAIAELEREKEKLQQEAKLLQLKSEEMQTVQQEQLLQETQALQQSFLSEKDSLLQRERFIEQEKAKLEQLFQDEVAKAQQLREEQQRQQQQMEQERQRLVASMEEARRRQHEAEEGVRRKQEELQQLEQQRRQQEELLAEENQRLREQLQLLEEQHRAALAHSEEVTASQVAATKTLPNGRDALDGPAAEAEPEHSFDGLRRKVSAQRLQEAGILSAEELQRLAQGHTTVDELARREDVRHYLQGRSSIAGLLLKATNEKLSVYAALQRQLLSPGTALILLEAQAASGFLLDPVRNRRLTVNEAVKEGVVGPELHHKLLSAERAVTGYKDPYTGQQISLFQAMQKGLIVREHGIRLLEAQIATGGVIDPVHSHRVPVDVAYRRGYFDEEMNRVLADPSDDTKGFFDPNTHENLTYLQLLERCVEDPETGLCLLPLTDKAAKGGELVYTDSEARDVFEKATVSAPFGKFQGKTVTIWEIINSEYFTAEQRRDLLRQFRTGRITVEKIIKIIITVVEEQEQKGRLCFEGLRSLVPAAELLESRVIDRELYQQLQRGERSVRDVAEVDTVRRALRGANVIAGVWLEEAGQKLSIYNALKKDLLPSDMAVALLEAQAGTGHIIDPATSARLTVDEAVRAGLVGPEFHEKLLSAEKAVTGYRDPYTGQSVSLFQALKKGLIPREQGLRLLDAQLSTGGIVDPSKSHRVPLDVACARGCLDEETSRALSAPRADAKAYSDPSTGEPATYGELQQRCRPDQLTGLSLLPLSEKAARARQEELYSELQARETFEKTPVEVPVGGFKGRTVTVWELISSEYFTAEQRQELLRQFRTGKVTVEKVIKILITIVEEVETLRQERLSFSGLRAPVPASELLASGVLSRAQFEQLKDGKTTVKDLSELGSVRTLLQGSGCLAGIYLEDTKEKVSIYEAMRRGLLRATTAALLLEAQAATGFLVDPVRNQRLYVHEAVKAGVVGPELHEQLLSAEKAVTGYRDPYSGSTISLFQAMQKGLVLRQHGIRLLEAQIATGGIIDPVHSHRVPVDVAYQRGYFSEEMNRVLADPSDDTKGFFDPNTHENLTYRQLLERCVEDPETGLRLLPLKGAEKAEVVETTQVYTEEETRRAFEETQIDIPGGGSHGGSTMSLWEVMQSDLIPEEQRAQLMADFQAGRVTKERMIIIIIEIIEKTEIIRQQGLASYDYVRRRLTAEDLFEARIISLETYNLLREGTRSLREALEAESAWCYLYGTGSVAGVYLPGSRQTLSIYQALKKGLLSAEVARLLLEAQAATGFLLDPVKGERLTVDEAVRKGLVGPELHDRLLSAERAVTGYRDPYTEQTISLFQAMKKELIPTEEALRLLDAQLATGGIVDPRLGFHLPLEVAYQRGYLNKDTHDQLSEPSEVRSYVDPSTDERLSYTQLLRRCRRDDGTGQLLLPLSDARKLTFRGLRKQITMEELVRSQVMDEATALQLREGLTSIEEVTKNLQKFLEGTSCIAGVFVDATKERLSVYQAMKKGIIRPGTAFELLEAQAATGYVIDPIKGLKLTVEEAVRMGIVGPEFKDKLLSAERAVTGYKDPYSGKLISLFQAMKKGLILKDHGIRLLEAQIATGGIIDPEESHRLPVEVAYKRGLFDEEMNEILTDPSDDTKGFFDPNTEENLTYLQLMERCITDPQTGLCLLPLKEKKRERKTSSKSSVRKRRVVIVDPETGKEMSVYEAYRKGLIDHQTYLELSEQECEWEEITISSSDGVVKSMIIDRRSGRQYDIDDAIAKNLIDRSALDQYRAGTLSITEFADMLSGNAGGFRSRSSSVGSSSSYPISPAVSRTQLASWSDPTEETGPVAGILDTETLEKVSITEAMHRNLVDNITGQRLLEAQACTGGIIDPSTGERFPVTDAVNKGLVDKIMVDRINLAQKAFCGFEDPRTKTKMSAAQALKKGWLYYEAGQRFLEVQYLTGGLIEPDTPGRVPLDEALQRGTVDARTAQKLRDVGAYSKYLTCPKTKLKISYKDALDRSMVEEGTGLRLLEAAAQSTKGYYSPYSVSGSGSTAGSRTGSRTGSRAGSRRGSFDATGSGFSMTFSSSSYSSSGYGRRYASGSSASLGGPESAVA
# UniProt Q9UJZ1, sequence (Q9UJZ1 whole entry): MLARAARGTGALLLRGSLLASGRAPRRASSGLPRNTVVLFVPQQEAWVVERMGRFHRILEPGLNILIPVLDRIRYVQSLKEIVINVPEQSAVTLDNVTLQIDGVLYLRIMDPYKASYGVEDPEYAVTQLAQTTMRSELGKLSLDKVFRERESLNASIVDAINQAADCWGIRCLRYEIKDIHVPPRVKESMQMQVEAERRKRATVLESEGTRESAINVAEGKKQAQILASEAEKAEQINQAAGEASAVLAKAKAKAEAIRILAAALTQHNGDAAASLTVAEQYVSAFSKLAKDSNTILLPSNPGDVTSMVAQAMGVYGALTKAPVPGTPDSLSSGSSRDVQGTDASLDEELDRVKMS
row,Target,lysine labeling ratio R10:1
1,PSMA4 (lysine site: K210) (UniProt P25789),1.69 (active)
2,UniProt P59998 (lysine site: K44),7.73
3,UniProt Q9NRD8 (lysine site: K530),6.54
4,EGFR (lysine site: K325) (UniProt P00533),5.84
5,IGF1R (lysine site: K667) (UniProt P08069),1.28 (active)
6,UniProt Q15365 (lysine site: K314),1.71 (active)
7,AHNAK (lysine site: K326) (UniProt Q09666),1.7 (active)
8,NRP1 (lysine site: K504) (UniProt O14786),6.03
9,HSP90B1 (lysine site: K75) (UniProt P14625),1.47 (active)
10,UniProt P62491 (lysine site: K179),2.31
11,UniProt P62273 (lysine site: K13),1.45 (active)
12,UniProt Q9UHN6 (lysine site: K1182),6.32
13,DDX23 (lysine site: K204) (UniProt Q9BUQ8),0.85 (active)
14,EGFR (lysine site: K212) (UniProt P00533),2.63
15,TNPO1 (lysine site: K889) (UniProt Q92973),1.09 (active)
16,MSN (lysine site: K64) (UniProt P26038),1.22 (active)
17,STOML2 (lysine site: K145) (UniProt Q9UJZ1),3.01
18,SPTBN1 (lysine site: K497) (UniProt Q01082),2.59
19,LMO7 (lysine site: K1456) (UniProt Q8WWI1),1.37 (active)
20,CDV3 (lysine site: K15) (UniProt Q9UKY7),2.4

row,Target,lysine labeling ratio R10:1
1,DARS (lysine site: K40) (UniProt P14868),2.54
2,STMN1 (lysine site: K119) (UniProt P16949),1.62 (active)
3,UniProt Q6NZI2 (lysine site: K258),9.27
4,UniProt P06576 (lysine site: K264),4.08
5,UniProt Q8WXI7 (lysine site: K12605),3.8
6,UniProt Q15149 (lysine site: K2452),3.75
7,EEF2 (lysine site: K598) (UniProt P13639),1.36 (active)
8,CXADR (lysine site: K88) (UniProt P78310),1.11 (active)
9,AGRN (lysine site: K383) (UniProt O00468),12.9
10,DDR1 (lysine site: K30) (UniProt Q08345),1.33 (active)
11,EDIL3 (lysine site: K431) (UniProt O43854),1.29 (active)
12,FLNB (lysine site: K697) (UniProt O75369),2.95
13,EPPK1 (lysine site: K2707) (UniProt P58107),3.42
14,MSLN (lysine site: K559) (UniProt Q13421),2.61
15,FLNA (lysine site: K876) (UniProt P21333),4.23
16,ICAM1 (lysine site: K469) (UniProt P05362),4.19
17,ANPEP (lysine site: K104) (UniProt P15144),1.17 (active)
18,THBS1 (lysine site: K919) (UniProt P07996),1.72 (active)
19,UniProt Q15149 (lysine site: K3887),3.96
20,UniProt P05186 (lysine site: K241),3.23
